Screens: PubChem BioAssay, National Center for Advancing Translational Sciences (NCATS)
Only a selection was taken, and hits are over-represented in it overall.
RECQ1 inh – qHTS Assay for Inhibitors of RecQ-Like Dna Helicase 1 (RECQ1). 240,000 tested, 0.54% active. RECQ1 DNA unwinding, red fluorescence kinetic read. Potency, µM (series often up to 57.3 µM), for inactives: at the highest dose activity, negative = inhibition, most hits filed as inhibitors. AID 2549, 2010;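 further: plate controls were vehicle for no effect and no enzyme for full effect; nearly all actives have a fitted effect of over 30% in size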
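RECQ1T1 50 nM; forked duplex (20 bp + 30-nt ss tails) 200 nM, ATP 2 mM final; pH 8.0, 2 mM MgCl2, 2.5 ug/ml poly(dI-dC); 15 min compound preincubation; discontinuous kinetic read over 2 h at RT.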
L3MBTL1 inh – qHTS Assay for the Inhibitors of L3MBTL1 | Lethal(3)malignant brain tumor-like protein 1 (Homo sapiens), Q9Y468 | AlphaScreen L3MBTL1–H3K9me1 peptide binding | Potency, µM (series often up to 57.1 µM), without a hit: at the highest dose activity, negative = inhibition, usual class: inhibitors | 230,000 tested, 0.66% active; further: nearly all actives have a fitted effect of over 60% in size
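L3MBTL1 (50 nM) pre-complexed 30 min with biotinylated H3(1-15)K9me1 peptide (75 nM), then compounds added for 30 min at room temperature; AlphaScreen streptavidin donor/nickel chelate acceptor beads (10 ug/mL final) read after 30 min dark incubation.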
JMJD2E inh – qHTS Assay for Inhibitors of Human Jumonji Domain Containing 2E (JMJD2E); Lysine-specific demethylase 4E (Homo sapiens), B2RXH2; JMJD2E catalytic domain, FDH-coupled NADH fluorescence (FDH is formaldehyde dehydrogenase); Potency, µM (series often up to 57.1 µM), for the others: at the highest dose activity change, negative = inhibition, usual class: inhibitors; 230,000 tested, 1.6% active; active means well fitted inhibition curve with a large enough effect, not every such curve was filed as active; inconclusive means small, poorly fitted or top-dose-only effect, or another doubt; inactive means no such curve, though single readings can be large or run the other way;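 further: 0% = wells with enzyme and -100% = buffer wells without enzyme; nearly all actives have a fitted effect of over 50% in size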
BLM helicase inh – qHTS Assay for Inhibitors of Bloom's syndrome helicase (BLM); RecQ-like DNA helicase BLM (Homo sapiens), P54132; recombinant BLM DNA unwinding, fluorescence dequenching; Potency, µM (highest dose often 56.1 µM), for the others: top-dose activity change, negative = inhibition, actives largely listed as inhibitors; 350,000 tested, 0.2% active;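 further: plate controls were vehicle for no effect and no enzyme for full effect; nearly all actives have a fitted effect of over 35% in size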
Target sequence (P54132 whole entry, looked up): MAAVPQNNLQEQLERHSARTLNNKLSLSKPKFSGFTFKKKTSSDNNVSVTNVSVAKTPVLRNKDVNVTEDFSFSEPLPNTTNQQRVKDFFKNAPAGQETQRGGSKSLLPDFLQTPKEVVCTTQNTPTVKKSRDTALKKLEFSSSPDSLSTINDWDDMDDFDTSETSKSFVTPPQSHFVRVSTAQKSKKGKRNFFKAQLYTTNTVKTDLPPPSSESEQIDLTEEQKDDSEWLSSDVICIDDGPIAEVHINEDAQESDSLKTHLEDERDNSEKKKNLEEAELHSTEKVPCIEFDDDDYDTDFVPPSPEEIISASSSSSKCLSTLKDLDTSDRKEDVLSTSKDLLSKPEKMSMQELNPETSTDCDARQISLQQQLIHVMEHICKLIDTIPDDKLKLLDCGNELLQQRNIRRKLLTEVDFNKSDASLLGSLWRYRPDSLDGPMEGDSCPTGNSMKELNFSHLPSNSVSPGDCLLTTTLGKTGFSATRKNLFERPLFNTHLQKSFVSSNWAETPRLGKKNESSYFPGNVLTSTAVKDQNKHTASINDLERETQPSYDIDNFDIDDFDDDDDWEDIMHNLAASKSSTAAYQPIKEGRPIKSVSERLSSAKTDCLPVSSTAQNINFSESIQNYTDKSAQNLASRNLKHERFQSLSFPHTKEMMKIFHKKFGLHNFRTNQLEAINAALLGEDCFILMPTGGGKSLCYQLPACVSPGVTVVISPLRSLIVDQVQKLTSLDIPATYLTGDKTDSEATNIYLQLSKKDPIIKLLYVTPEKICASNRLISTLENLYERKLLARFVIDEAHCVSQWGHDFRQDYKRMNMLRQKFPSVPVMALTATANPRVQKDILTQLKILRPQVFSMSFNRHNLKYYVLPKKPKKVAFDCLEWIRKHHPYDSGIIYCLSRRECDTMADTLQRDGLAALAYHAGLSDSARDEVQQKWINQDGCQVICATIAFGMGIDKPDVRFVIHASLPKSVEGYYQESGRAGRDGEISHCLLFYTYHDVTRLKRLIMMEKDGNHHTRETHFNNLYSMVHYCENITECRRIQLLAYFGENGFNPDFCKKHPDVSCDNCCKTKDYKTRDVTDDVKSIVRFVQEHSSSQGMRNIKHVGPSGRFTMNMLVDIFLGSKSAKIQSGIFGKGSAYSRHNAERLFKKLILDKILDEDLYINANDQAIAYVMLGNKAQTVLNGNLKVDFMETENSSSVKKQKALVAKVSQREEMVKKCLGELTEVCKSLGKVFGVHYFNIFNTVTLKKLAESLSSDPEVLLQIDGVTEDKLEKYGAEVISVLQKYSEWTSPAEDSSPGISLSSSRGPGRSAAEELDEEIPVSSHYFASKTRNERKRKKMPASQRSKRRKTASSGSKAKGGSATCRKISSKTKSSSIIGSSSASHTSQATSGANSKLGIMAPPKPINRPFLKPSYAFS
KAT2A inh – qHTS Assay for Inhibitors of GCN5L2; GCN5L2 HAT assay, ThioGlo1 CoA-SH fluorescence; Histone acetyltransferase KAT2A (Homo sapiens), Q92830; 390,000 tested, 0.21% active; AID 504327, 2011; Potency, µM (series often up to 58.9 µM), for inactives: top-dose activity change, negative = inhibition, usual class: inhibitors
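GCN5L2 (20 nM) in 50mM HEPES pH 7.5, 0.1mM EDTA, 0.01% Tween-20 preincubated 15 min with compounds at room temperature. Reaction started with H3(1-25) 75uM, acetyl-CoA 70uM, ThioGlo1 50uM; CoA-thiol fluorescence (Ex340/Em540) read at 0 and 20 min.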
APE1 inh-1 – qHTS Assay for Inhibitors of the Human Apurinic/apyrimidinic Endonuclease 1 (APE1) | DNA repair nuclease/redox regulator APEX1 (Homo sapiens), P27695 | Potency, µM (titrated, usually from 65.8 µM), for inactives: at the highest dose activity change, negative = inhibition, hits mostly inhibitors | recombinant APE1, TAMRA/BHQ-2 abasic DNA cleavage fluorescence | 350,000 tested, 0.35% active | AID 2517, 2012;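 further: plate controls were vehicle for no effect and reference inhibitor for full effect; nearly all actives have a fitted effect of over 55% in size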
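Kinetic fluorescence read (525 ex/598 em nm, three reads 60 s apart) of AP-site incision; signal = third minus first read. Enzyme 0.75 nM, dual-labelled THF duplex 50 nM, compound preincubation 15 min RT.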
DNA dye displace – Counterscreen for APE1 Inhibitors: Fluorescent Dye Displacement Assay; 480 tested, 7% active; Potency, µM (titrated, usually from 28.5 µM), inactives show top-dose activity change, negative = inhibition, actives largely listed as inhibitors; shares compounds with APE1 inh-1; DNA fluorescent dye displacement counterscreen, fluorescence;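 further: loss of thiazole orange fluorescence as the dye is displaced from duplex DNA; 0% = ThO with dsDNA and no compound and -100% = ThO without dsDNA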
EndoIV counter – Counterscreen for APE1 Inhibitors: qHTS Assay for Inhibitors of Endonuclease IV | shares compounds with APE1 inh-1 | E. coli Endo IV, fluorogenic AP-site DNA cleavage | Potency, µM (series often up to 27.1 µM), for the others: at the top dose activity change, negative = inhibition, hits mostly inhibitors | 560 tested, 4% active | AID 2565, 2010;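 further: plate controls were uninhibited enzyme wells for no effect and no enzyme buffer wells for full effect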
APE1 inh-2 – Confirmation qHTS Assay for Inhibitors of the Human Apurinic/apyrimidinic Endonuclease 1 (APE1) | shares compounds with APE1 inh-1 | purified APE1, fluorogenic abasic-site DNA cleavage | Potency, µM (top dose mostly 57.1 µM), for inactives: at the top dose activity change, negative = inhibition, hits mostly inhibitors | 750 tested, 44% active; further: nearly all actives have a fitted effect of over 30% in size
APE1 FP inh – qHTS FP-Based Assay for Inhibitors of the Human Apurinic/apyrimidinic Endonuclease 1 (APE1); shares compounds with APE1 inh-1; APE1 binding to TAMRA-labelled double-stranded DNA, fluorescence polarization displacement; Potency, µM (doses to about 28.5 µM), without a hit: at the highest dose activity, negative = inhibition, usual class: inhibitors; 480 tested, 7% active; AID 2573, 2010
Starred values were filed as active, the others as inactive; i = inactive; ? = inconclusive; . = no result shown; [ ] = another dose, or the depositor's remark. Unless noted, the call rests on the fitted dose curve; in most records, active means well fitted curve in the direction sought with a large enough effect; inconclusive means small, poorly fitted or top-dose-only effect, or another doubt; inactive means no such curve, though single readings can be large; an effect the other way counts as inactive or inconclusive. Unless noted, on the % scale 0 is the no-effect control and ±100 the full control effect; potency means the concentration at half of the fitted maximal effect.

SMILES	RECQ1 inh	L3MBTL1 inh	JMJD2E inh	BLM helicase inh	KAT2A inh	APE1 inh-1	DNA dye displace	EndoIV counter	APE1 inh-2	APE1 FP inh
CO[C@H]1COC(=O)C/C=C\[C@H](C)[C@@H](NS(=O)(=O)c2ccc(C)cc2)COC(=O)C/C=C\[C@@H]1C	-9.5%[11.5 µM]	.	.	-2.6%[12.4 µM]	.	?	.	.	.	.
COc1ccc(C(CC(=O)N2CCCCC2)c2c(OC)cc(OC)c3c(-c4ccccc4)cc(=O)oc23)cc1 (centres undefined)	?	.	?	-26.7%	-13.8%	25.1µM*	13.5%	?	7.94µM*	14.1µM*
Cc1cc(=O)oc2ccc(OCC(=O)N(Cc3ccc(F)cc3)Cc3ccco3)cc12	-4.9%	-0.5%	?	-2.2%	-2.5%	-1.4%	.	.	.	.
O=S(=O)(c1ccc(Cl)cc1Cl)n1ccnc1	.	.	.	-1.0%	-7.1%	.	.	.	.	.
COc1ccccc1CNc1nc2ccc(C)cc2n2nnnc12	.	.	.	0.8%	0.9%	.	.	.	.	.
COc1cc(/C=N/Nc2ccc([N+](=O)[O-])cc2S(=O)(=O)N2CCOCC2)cc(OC)c1OC	-1.4%	10.8%	-1.5%	-2.8%	-1.7%	?	.	.	.	.
COc1ccc(Cc2nc3ccc(C(=O)NCCc4ccc(Cl)cc4)cc3o2)cc1	.	.	.	2.7%	-3.1%	.	.	.	.	.
CC(=O)OCCN1C(=O)c2c(C)nc3ccc(S(=O)(=O)N4CCOCC4)cc3c2C1=O	-15.4%	.	.	-13.8%	0.0%	11.8%	.	.	.	.
O=C(O)/C=C/c1ccc(/C=C/C(=O)O)cc1	10.9%	.	.	.	.	3.1%	.	.	.	.
O=C1CC(c2ccc(O)c(O)c2)Oc2cc(O)cc(O)c21 (centres undefined)	?	.	28.2µM*	3.7%	-0.7%	12.6µM*	-8.5%	30.1%	?	5.6%
CC(=O)N[C@H]1C(O[C@@H]2O[C@H](C[C@@H](O)[C@H]3O[C@@H](N4CCC(=O)NC4=O)[C@H](O)[C@@H]3O)[C@H](O)[C@H](O)[C@H]2NC(=O)/C=C/CCCCCCCCCCC(C)C)OC(CO)[C@@H](O)[C@@H]1O (some centres undefined)	-8.6%	.	.	-9.0%	-3.3%	7.94µM*	103.3%[57.1 µM]	11.0%[57.1 µM]	2.51µM*	-57.1%[57.1 µM]
C=C(C)C(=O)Nc1cccc(C2=NOC3(C2)C[C@@H](C(N)=O)N(C(=O)CCCCC)C3)c1 (some centres undefined)	25.1µM*	.	-1.7%	-11.8%	0.7%	?	.	.	39.8µM*	.
COc1ccc(C(CC(=O)N2CCN(c3ccccc3)CC2)c2c(OC)cc(OC)c3c(-c4ccccc4)cc(=O)oc23)cc1 (centres undefined)	?	.	?	2.1%	-23.9%	?	52.2%	?	5.62µM*	7.8%
OCC1OC([S-])[C@H](O)C(O)C1O.[Au+] (some centres undefined)	-4.0%	.	?	?	11.2µM*	.	.	11.0%[57.1 µM]	12.6µM*	.
CCN(CC)CCNc1ccc(CO)c2sc3ccccc3c(=O)c12	-1.1%	-2.2%	-8.6%	82.8%	-3.5%	?	7.94µM*	-13.9%[57.1 µM]	15.8µM*	-56.1%[57.1 µM]
Cc1ccccc1NC(=O)CN1C(=O)S/C(=C\c2cccn2-c2cccc(C(=O)O)c2)C1=O	?	?	-13.3%	-12.7%	-4.3%	?	.	.	?	.
N#Cc1c(-c2ccc3ccccc3c2)no[n+]1[O-]	.	.	.	.	.	-7.8%	.	.	.	.
O=C(/C=C/c1ccc(O)c(O)c1)O[C@H](Cc1ccc(O)c(O)c1)C(=O)O	3.55µM*	.	?	22.4µM*	-15.7%	0.126µM*	-4.8%	99.9%	0.631µM*	-34.5%
CCOc1ccccc1NC(=O)CN(C)S(=O)(=O)c1cccc2nsnc12	-2.7%	-8.9%	5.6%	2.5%	-0.5%	-40.8%	0.3%	7.7%	-12.3%[24.4 µM]	?
COc1ccc(OC)c(CCNc2nc3cc(OC)c(OC)cc3c3nc(-c4cccnc4)nn23)c1	.	.	.	-2.8%	0.0%	.	.	.	.	.
CC(=O)Nc1ccc(C(=O)Nc2nc(-c3cccnc3)cs2)cc1	-10.8%	7.2%	?	-3.8%	-9.3%	5.2%	.	.	-22.5%	.
C=CCn1c(COc2cccc(C)c2)nnc1SCC(=O)NC(=O)NCc1ccco1	-20.2%	?	-2.2%	-29.5%	-25.2%	?	-6.9%	0.3%	?	-22.5%
C/C=C1\C2C=C(C)C[C@@]1(N)c1ccc(=O)[nH]c1C2	-8.7%	.	-3.2%	-2.8%	6.2%	3.4%	.	.	.	.
COc1ccc2[nH]c(C(=O)O)c(CCN3C(=O)c4cccc([N+](=O)[O-])c4C3=O)c2c1	-7.0%	7.1%	-8.4%	-28.3%	0.1%	?	.	.	39.8µM*	.
